# Inconclusive results are not listed. The source made the active and inactive calls. Calls come from the whole dose curve; as a rule, active = well fitted inhibition curve with a large enough effect; inconclusive = small, poorly fitted or top-dose-only effect; inactive = flat fitted curve, though single readings scatter. Square brackets hold non-standard residues; d marks the D form. Peptide text beside a SMILES is read from it. Dolaproine = CO[C@@H]([C@@H]1CCCN1)[C@@H](C)C(=O)O; Dil = CC[C@H](C)[C@H](NC)[C@@H](CC(=O)O)OC; NMeV = CN[C@H](C(=O)O)C(C)C
# Assay: Identification of antibody-drug conjugate (ADC) payloads which are substrates of ATP-binding cassette drug efflux transporters: ABCG2-HEK293-pcDNA cell line
# Settings: ABCG2-HEK293 transfected cells viability, CellTiter-Glo, 48 h
# Excerpt: Antibody-drug conjugates (ADCs) feature an antibody recognizing a specific protein joined to a potent toxic payload. Numerous antibody-drug conjugates have received FDA approval; however, clinical resistance arises. Resistance mechanisms include decreased expression or mutation of the antibody target, impaired payload release, or increased expression of ATP-binding cassette (ABC) efflux transporters associated with multidrug resistance. We therefore sought to characterize the interaction of ABC multidrug transporters with ADC payloads. We performed a high-throughput screen with 27 common ADC payloads using cells lines expressing ABC transporters P-glycoprotein (P-gp, encoded by ABCB1) or ABCG2 (encoded by ABCG2). Confirmatory assays were also performed using cells transfected to express P-gp, ABCG2, or MRP1 (encoded by ABCC1). Several commonly used ADC payloads were substrates of P-gp, including calicheamicin gamma1, monomethyl auristatin E, DM1, and DM4. All the pyrrolobenzodiazepines tested - SJG136, SGD-1882, SG2057, and SG3199 - were substrates of P-gp, ABCG2, and MRP1. […] These findings highlight the risk of transporter-mediated resistance with certain ADC payloads and underscore the importance of selecting payloads that evade ABC transporter recognition in future ADC development.
# HEK-293 cells were transfected with empty vector (pcDNA) or vector containing the human ABCB1 (MDR-19), ABCG2 (R-5), or ABCC1 gene (MRP1) and were maintained in EMEM with 2 mg/mL G418 added to maintain transporter expression. The HeLa derivative KB-3-1 and the P-gp overexpressing KB-8-5-11 subline were maintained in DMEM; KB-8-5-11 additionally received 100 ng/mL colchicine. H460 parental cells were obtained from the Division of Cancer Treatment and Diagnosis Tumor Repository, National Cancer Institute at Frederick, MD and were cultured in RPMI. The ABCG2 expressing subline H460 MX20 was generated by selecting H460 cells in 20 nM mitoxantrone. Media in all cases was supplemented with 10% FBS and 1% penicillin-streptomycin. We explored 27 common ADC payloads, in two orthogonal, paired cell line sets-a drug selected and transfected set for each transporter--to identify substrates of the ABC transporters P-gp and ABCG2. Compounds were sourced from Levena Biopharma (San Diego, CA), Selleck Chem (Houston, TX), ChemieTek (Indianapolis, IN), or Microsource Discovery Systems (Gaylordsville, CT). Screening was performed as previously described. Briefly, cells were plated at a density of 500 cells/well in 1536 well plates with compounds added using a 1536-head pin tool (Kalypsys, San Diego CA). Cells were incubated with cytotoxic drugs and processed with CellTiter Glo reagent (Promega, Madison, WI) to determine viability after 48 hours. P-gp substrates were identified by comparing compound activity between paired sets of low-expressing (sensitive) and over-expressing (resistant) cell lines.
row,SMILES,Potency
1,Cc1nc(Nc2ncc(C(=O)Nc3c(C)cccc3Cl)s2)cc(N2CCN(CCO)CC2)n1,4750 nM (active)
2,CC[C@H](C)[C@@H]([C@H](N)CC(=O)N1CCC[C@H]1[C@H](OC)[C@@H](C)C(=O)N[C@@H](Cc1ccccc1)c1nccs1)N(C)C(=O)[C@@H](NC(=O)[C@H](C(C)C)N(C)C)C(C)C,6 nM (active)
3,CCN(C(C)=O)[C@H]1CO[C@@H](O[C@H]2[C@H](O[C@H]3C#C/C=C\C#C[C@]4(O)CC(=O)C(NC(=O)OC)=C3/C4=C\CSSSC)O[C@H](C)[C@@H](NO[C@H]3C[C@H](O)[C@H](SC(=O)c4c(C)c(I)c(O[C@@H]5O[C@@H](C)[C@H](O)[C@@H](OC)[C@H]5O)c(OC)c4OC)[C@@H](C)O3)[C@@H]2O)C[C@@H]1OC,2.7 nM (active)
4,COc1cc2cc(c1Cl)N(C)C(=O)C[C@H](O)[C@]1(C)O[C@H]1[C@H](C)C1C[C@@](O)(NC(=O)O1)[C@H](OC)/C=C/C=C(\C)C2,4750 nM (active)
5,CCN[C@H]1CO[C@@H](O[C@H]2[C@H](O[C@H]3C#C/C=C\C#C[C@]4(O)CC(=O)C(NC(=O)OC)=C3/C4=C\CSSSC)O[C@H](C)[C@@H](NO[C@H]3C[C@H](O)[C@H](SC(=O)c4c(C)c(I)c(O[C@@H]5O[C@@H](C)[C@H](O)[C@@H](OC)[C@H]5O)c(OC)c4OC)[C@@H](C)O3)[C@@H]2O)C[C@@H]1OC,1.1 nM (active)
6,COc1cccc2c1C(=O)c1c(O)c3c(c(O)c1C2=O)C[C@@](O)(C(=O)CO)C[C@@H]3O[C@H]1C[C@H]2[C@H](O[C@@H]3[C@@H](OC)OCCN32)[C@H](C)O1,0.2 nM (active)
7,CN(C)CCOc1ccc2[nH]c(C(=O)N3C[C@@H](CCl)c4c3cc(O)c3ccccc43)cc2c1,0.8 nM (active)
8,COC(=O)c1cc2c3c(cc(O)c2[nH]1)N(C(=O)c1cc2cc(OC)c(OC)c(OC)c2[nH]1)CC3CCl (stereo unspecified),3.4 nM (active)
9,CC[C@]1(O)CC2CN(CCc3c([nH]c4ccccc34)[C@@](C(=O)OC)(c3cc4c(cc3OC)N(C)[C@H]3[C@@](O)(C(=O)OC)[C@H](OC(C)=O)[C@]5(CC)C=CCN6CC[C@]43[C@@H]65)C2)C1 (stereo partly specified),300 nM (active)
10,CC[C@H](C)[C@@H]([C@@H](CC(=O)N1CCC[C@H]1[C@H](OC)[C@@H](C)C(=O)N[C@@H](Cc1ccccc1)C(=O)O)OC)N(C)C(=O)[C@@H](NC(=O)[C@@H](NC)C(C)C)C(C)C (H-[NMeV]V[Dil][Dolaproine]F-OH),3360 nM (active)
11,CC(C)(C)OC(=O)Nc1ccc2[nH]c(C(=O)N3C[C@@H](CCl)c4c3cc(O)c3ccccc43)cc2c1,16.9 nM (active)
